Results filed as inconclusive are left out. Active and inactive are the calls of the source. Unless noted, calls follow the shape of the dose curve; as a rule, active = well fitted curve in the direction sought with a large enough effect; inconclusive = small, poorly fitted or top-dose-only effect, or another doubt; inactive = no such curve, though single readings can be large; an effect the other way counts as inactive or inconclusive.
How the values were obtained:
[1] = qHTS to identify inhibitors of the type 1 interferon - major histocompatibility complex class I in skeletal muscle: primary screen against the NCATS Pharmaceutical Collection (AID 1347407);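 also: luminescence of HiBiT knocked into endogenous HLA-B as interferon-induced MHC class I level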
Method in brief: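 Compounds […] were added to CRISPR-engineered HLA-B-HiBiT C25cl48 human myoblasts with 4.0 ng/ml IFN-beta. After 24 hrs at 37 C, cells were lysed and HiBiT luminescence measured.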

[2] = molecular target: Protein phosphatase 1D (Homo sapiens) (UniProt O15297); test: RapidFire Mass Spectrometry qHTS Assay for Modulators of WT P53-Induced Phosphatase 1 (WIP1) (AID 1347424);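 also: amount of dephosphorylated VEPPL-S-QETFS peptide product formed by WIP1; series mostly up to about 63 µM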
Sequence of Protein phosphatase 1D (Homo sapiens) (O15297 whole entry, looked up): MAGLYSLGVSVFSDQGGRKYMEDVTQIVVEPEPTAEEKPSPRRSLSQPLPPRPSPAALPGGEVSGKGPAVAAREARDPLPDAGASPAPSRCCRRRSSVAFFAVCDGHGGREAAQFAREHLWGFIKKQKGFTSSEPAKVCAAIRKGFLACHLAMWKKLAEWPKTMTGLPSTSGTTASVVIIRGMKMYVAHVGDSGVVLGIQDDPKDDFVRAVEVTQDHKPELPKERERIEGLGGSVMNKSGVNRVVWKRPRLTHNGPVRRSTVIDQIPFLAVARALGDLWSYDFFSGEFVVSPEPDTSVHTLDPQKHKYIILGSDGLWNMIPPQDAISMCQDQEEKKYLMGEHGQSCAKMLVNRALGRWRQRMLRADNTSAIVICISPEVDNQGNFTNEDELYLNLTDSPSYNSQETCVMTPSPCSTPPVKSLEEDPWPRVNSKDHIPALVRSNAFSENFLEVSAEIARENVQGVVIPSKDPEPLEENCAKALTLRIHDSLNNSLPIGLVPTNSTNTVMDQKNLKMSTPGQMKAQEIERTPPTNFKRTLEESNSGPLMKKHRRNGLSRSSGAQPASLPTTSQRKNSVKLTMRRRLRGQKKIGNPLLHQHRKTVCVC
Method in brief: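 RapidFire mass spectrometry measured dephosphorylated peptide after 5 min room-temperature reaction of 2 uM VEPPL-pS-QETFS with 10 nM WIP1 (50 mM Tris-HCl pH 7.5, 30 mM MgCl2, 0.1 mM EGTA, BSA), following 1 hr compound preincubation; 1 uM isotope-labelled product standard.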

[3] = molecular target: Protein phosphatase 1D (Homo sapiens) (UniProt O15297); test: Rhodamine-PBP qHTS Assay for Modulators of WT P53-Induced Phosphatase 1 (WIP1) (AID 1347425)
Method in brief: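 WIP1 (5 nM final) was preincubated with compound for 1 hour at room temperature. It then dephosphorylated 10 uM VEPPL-pS-QETFS peptide in Tris-HCl pH 7.5 with 30 mM MgCl2. Released Pi was detected by 10 uM Rh-PBP fluorescence (ex 525/em 598 nm) read at 1-min intervals for 11 min, as delta f1 - f0.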

[4] = Primary qHTS for inhibitors of La Crosse Virus (LACV) - induced cell death in SH-SY5Y cells (AID 1508616);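 also: top concentration of the series differs between compounds; higher means more rescue of cells from virus-induced death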
Method in brief: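 Cytopathicity rescue screen: compounds pinned onto SH-SY5Y cells, which are then infected with LACV (MOI 0.01) and held 6 days at 37C. Percent activity is scaled between infected DMSO control and uninfected DMSO control.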

[5] = molecular target: Calcium and integrin-binding protein 1 (Homo sapiens) (UniProt Q99828); test: Primary qHTS for Identification of Calcium Integrin Binding Protein 1 (CIB1) Competitor (AID 1508620);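 also: GST tagged CIB1 binding a fluorescein labelled alphaIIb integrin peptide tracer; top concentration of the series differs between compounds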
Sequence of Calcium and integrin-binding protein 1 (Homo sapiens) (Q99828 whole entry, looked up): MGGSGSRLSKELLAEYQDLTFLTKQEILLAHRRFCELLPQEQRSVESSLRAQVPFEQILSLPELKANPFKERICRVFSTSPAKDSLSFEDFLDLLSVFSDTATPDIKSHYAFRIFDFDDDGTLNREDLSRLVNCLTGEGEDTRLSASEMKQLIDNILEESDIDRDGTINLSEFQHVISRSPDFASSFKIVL
Method in brief: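 CIB1-GST (1 uM final) and compound incubated 15 min at room temperature before adding FITC-alphaIIb peptide tracer (100 nM final). Competition for binding read by fluorescence polarization (ex 480, em 540) after another 15 min at room temperature.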

[6] = A High-Content qHTS Against Drug Library for the Identification of Small Molecules that Inhibit DYT1 Early Onset Primary Dystonia-Associated Cell Pathology (AID 1645839; calls by dose curve; also: series mostly up to about 46 µM)
Method in brief: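 High-content imaging quantified EGFP-TorsinA mislocalization in HEK293-derived cells inducibly expressing DYT1 mutant torsinA, after 48 h exposure to compound given together with tetracycline induction. Cell count served as a toxicity channel alongside %pathology.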

[7] = molecular target: Cytochrome P450 2D6 (Homo sapiens) (UniProt P10635); test: Cytochrome P450 family 2 subfamily D member 6 (CYP2D6) small molecule antagonists: luciferase biochemical (cell-free) qHTS assay (AID 1645840; active = well fitted curve in the direction sought with a large enough effect in the repeat runs; an effect the other way counts as inactive or inconclusive; also: nearly all actives have a fitted effect of over 55% in size; also: potency is read from the fitted curve at half-maximal effect)
Sequence of Cytochrome P450 2D6 (Homo sapiens) (P10635 whole entry, looked up): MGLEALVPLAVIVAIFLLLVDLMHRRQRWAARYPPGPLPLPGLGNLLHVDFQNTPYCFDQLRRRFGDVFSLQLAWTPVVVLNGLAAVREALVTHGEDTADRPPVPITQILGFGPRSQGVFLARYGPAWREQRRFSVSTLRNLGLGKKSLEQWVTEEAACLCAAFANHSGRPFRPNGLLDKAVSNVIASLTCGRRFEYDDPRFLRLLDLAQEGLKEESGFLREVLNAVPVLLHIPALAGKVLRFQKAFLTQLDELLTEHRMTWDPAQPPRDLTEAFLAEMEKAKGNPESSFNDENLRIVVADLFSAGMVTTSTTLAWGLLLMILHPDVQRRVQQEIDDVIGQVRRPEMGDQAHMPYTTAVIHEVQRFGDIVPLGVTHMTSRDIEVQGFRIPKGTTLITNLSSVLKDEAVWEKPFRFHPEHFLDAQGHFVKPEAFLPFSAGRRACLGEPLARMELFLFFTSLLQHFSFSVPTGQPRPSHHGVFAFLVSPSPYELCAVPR
Method in brief: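 P450-Glo CYP2D6 system: proluciferin substrate converted by enzyme to luciferin, read by luminescence proportional to activity. Enzyme-substrate mix with compound 10 min at room temperature, then NADPH regeneration 1 h before detection reagent.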

[8] = Primary qHTS for small molecule stabilizers of the endoplasmic reticulum resident proteome: Secreted ER Calcium Modulated Protein (SERCaMP) assay (AID 1508630)
Method in brief: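 The SH-SY5Y reporter protocol was run at 3 concentrations up to 38.3 uM (primary) or 11 concentrations (follow-up): 16 h compound, 100 nM thapsigargin for 4 h, then extracellular luciferase luminescence.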

Measured: Potency

Cc1ncc(CO)c(CN)c1O
inactive: [1] | [2] | [3] | [4] | [5] | [6] | [7]

Cc1ccc(C(C)C)c(O)c1
inactive: [1] | [2] | [3] | [4] | [5] | [6] | [7]

C1CCN2C[C@@H]3C[C@@H](CN4CCCC[C@@H]34)[C@H]2C1
inactive: [1] | [2] | [3] | [4] | [5] | [6]

O=C(NCN1CCOCC1)c1cnccn1
inactive: [1] | [2] | [3] | [4] | [5] | [6] | [7]

COc1ccc(O)cc1
inactive: [1] | [2] | [3] | [4] | [5] | [7]

NC(=O)NC1NC(=O)NC1=O (configuration not stated)
inactive: [1] | [2] | [3] | [4] | [5] | [6] | [7]

C=CCOc1ccccc1OCC(O)CNC(C)C (configuration not stated)
active: [7] 13.8 µM
inactive: [1] | [2] | [3] | [8] | [6]

Nc1ccncc1N
inactive: [1] | [2] | [3] | [4] | [8] | [6] | [7]

NCC1CCC(C(=O)Oc2ccc(CCC(=O)O)cc2)CC1 (configuration not stated)
inactive: [1] | [2] | [3] | [5] | [6] | [7]

C[n+]1ccccc1/C=N/O
inactive: [1] | [2] | [3] | [5] | [6] | [7]

CC(=O)N(CC(O)CN(C(C)=O)c1c(I)c(C(=O)NCC(O)CO)c(I)c(C(=O)NCC(O)CO)c1I)c1c(I)c(C(=O)NCC(O)CO)c(I)c(C(=O)NCC(O)CO)c1I (configuration not stated)
inactive: [1] | [2] | [3] | [5] | [8] | [6] | [7]

C=CCNC(N)=S
inactive: [1] | [2] | [3] | [6] | [7]

Reference: PubChem BioAssay (NCATS)
